In PubChem BioAssay (NCI):
About 79,000 compounds went through this panel and 15% of them were active in at least one assay; those are over-represented in the sample as a whole. Values without a mark were called inactive. Active and inactive are the calls of the source. Cut-off read from the data, not from the text of the source: active = growth inhibition above about 70%; inactive = the rest.

Assay: NCI Yeast Anticancer Drug Screen. Data for the rad50 strain (AID 155);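 note: 0% = growth of vehicle-only cultures of the same strain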
Conditions: S. cerevisiae rad50 strain growth inhibition; at 100.0 µM; stronger effect = higher value
Method in brief: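 Genetically altered yeast (DNA repair pathway); compound treatment; growth inhibition vs vehicle ctrl.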

Compound | growth inhibition
O=C1/C(=C/c2ccccc2)CCCC1CN1CCCCC1 (stereo not drawn) | 68%
C#CCN(Cc1ccc2nc(N)[nH]c(=O)c2c1)c1ccc(C(=O)NC(CCC(=O)O)C(=O)O)cc1 (stereo not drawn) | 89% (active)
CCOC1(c2cccc([N+](=O)[O-])c2)c2ccccc2Oc2ccccc21 | 9%
O=C(O)CNC(=S)Nc1ccccc1 | 93% (active)
N/C(=N/N=C/c1cc(Br)cc(Br)c1O)NO | 97% (active)
C[Si](C)(C)/C=C/CCNC(C#N)c1ccccc1 (stereo not drawn) | 92% (active)
CCCCCCCCCCCCCCCCOP(=O)(O)OCC(N)C(=O)O (stereo not drawn) | 97% (active)
CC1=C(C(=O)NCc2ccccc2)C(c2ccccc2)C(C(=O)NCc2ccccc2)=C(C)N1 | 91% (active)
O=[N+]([O-])c1cc(S(=O)(=O)Nc2ccccc2)ccc1Nc1ccccc1 | 75% (active)
COc1cc2ccnc(-c3c4ccccc4c(N)c4c(OC)c(OC)ccc34)c2cc1OC | 94% (active)
CCOC(=O)C(Br)C(Br)c1ccccc1Cl (stereo not drawn) | 99% (active)
CCOC(=O)C1=C(C)NC(C)=C(C(=O)OCCNC(=O)c2ccc(N=[N+]=[N-])cc2)C1c1ccccc1C(F)(F)F (stereo not drawn) | 41%
Cc1cc(C)c(NC(=S)NC(=O)c2ccccc2)cc1C | -21%
CNCCCNc1c2ccccc2nc2cccc([N+](=O)[O-])c12 | 96% (active)
COc1c(O)c(C=O)c(Br)c(C=O)c1O | 86% (active)
Cc1c(C)c(C)c(CSC(=N)N)c(C)c1C | 99% (active)
O=C(CSC(=S)N1CCCCC1)Nc1nc2c(s1)CCCC2 | 83% (active)
CNC(=O)OCc1c(COC(=O)NC)c(-c2ccc(Cl)cc2)n2c1CCC2 | 97% (active)
CC(=O)OC1CC2C(C)(C)C(=O)C=C[C@]2(C)C2CCC3(C)C(=CCC3[C@H](CO)C[C@H](O)C(=O)C(C)(C)O)[C@]12C (stereo partly drawn) | 62%
CCCCCCOC(=O)NCCOC(=O)Nc1ccccc1 | 7%

Compound | growth inhibition
C[C](C)(C)[Ge]([O][Ge]([c]1ccccc1)[c]1ccccc1)([O][Ge]([c]1ccccc1)[c]1ccccc1)[C](C)(C)C | 71% (active)
CCc1c(Cl)c(C)cc(O)c1Cl | 94% (active)
Cc1nc(Nc2ccccc2[N+](=O)[O-])sc1C(=O)CC(=O)C(=O)Nc1c(C(C)C)cccc1C(C)C | 3%
O=[N+]([O-])c1cccc2nc3ccccc3c(NCCCn3ccnc3[N+](=O)[O-])c12 | 96% (active)
CCCCCCC(O)CNCc1ccnc2ccc(OC)cc12 (stereo not drawn) | 54%
Cc1c2cccc(Sc3ccccc3)c2c2c3c(cccc13)[S+](c1ccccc1)C2 (stereo not drawn) | 82% (active)
C=C1CCC(O)C/C1=C/C=C1\CCCC2(C)C1CCC2C(C)CCCC(C)C (stereo not drawn) | 30%
NC1=NNC2(C(N)=N1)c1ccccc1-c1ccccc12 | 94% (active)
COc1cc2cc3c4cc(OC)c(OC)cc4cc[n+]3c(C)c2cc1OC | 7%
COC(=O)NC1C(C)OC(OC2C/C=C(/C)C3C=CC4C(OC5CC(OC6CC(O)C(OC7CC(O)C(OC)C(C)O7)C(C)O6)C(O)C(C)O5)C(C)CC(C)C4C3(C)/C(O)=C3\C(=O)OC4(CC(C)C(CO)=CC4/C=C\2C)C3=O)CC1(C)[N+](=O)[O-] (stereo not drawn) | 16%
O=C1CSC(c2cccc(Cl)c2)N1c1ccc(-c2ccc(-n3c(-c4ccccc4)nc4ccccc4c3=O)cc2)cc1 (stereo not drawn) | 22%
CCOC(=O)C(C(=O)OCC)=P(c1ccccc1)(c1ccccc1)c1ccccc1 | 96% (active)
COc1ccc(N=CN(C)C)c(C)c1 | 95% (active)
Cc1cc(S(=O)(=O)Nc2nnc3cnc4ccccc4n23)c(S)cc1Cl | 37%
O=C(Oc1ccc2c(c1)CN(Cc1ccccc1)CO2)c1ccccc1 | 32%
CN(C)[C@@H]1C(=O)C(C(N)=O)=C(O)[C@@]2(O)C(=O)C3=C(O)c4c(O)cccc4C[C@H]3C[C@@H]12 | 99% (active)
O=[N+]([O-])c1ccc2c(c1)/C(=N/N=C1c3ccccc3Cc3ccccc31)c1cc([N+](=O)[O-])cc([N+](=O)[O-])c1-2 | 94% (active)
Cc1nc2c(Br)cc(Br)cc2c(=O)n1-c1ccccc1NC1OCC(O)C(O)C1O (stereo not drawn) | 96% (active)
Cc1cc(N(CCOS(C)(=O)=O)CCOS(C)(=O)=O)ccc1C=Nc1ccc(-c2nc(Cc3ccccc3)sc2C)cc1 | 97% (active)

Assay: NCI Yeast Anticancer Drug Screen. Data for the mec2-1 strain (AID 157)
Conditions: S. cerevisiae mec2-1 strain, at 1.2 µM, stronger effect = higher value
Method in brief: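 Cells of the genetically defined mec2-1 yeast strain are incubated with test compound. Inhibition of growth is calculated against vehicle-treated controls.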

Compound | growth inhibition [%]
O=C1/C(=C/c2ccccc2)CCCC1CN1CCCCC1 (stereo not drawn) | 16
C#CCN(Cc1ccc2nc(N)[nH]c(=O)c2c1)c1ccc(C(=O)NC(CCC(=O)O)C(=O)O)cc1 (stereo not drawn) | -9
CCOC1(c2cccc([N+](=O)[O-])c2)c2ccccc2Oc2ccccc21 | -3
O=C(O)CNC(=S)Nc1ccccc1 | -68
N/C(=N/N=C/c1cc(Br)cc(Br)c1O)NO | -89
C[Si](C)(C)/C=C/CCNC(C#N)c1ccccc1 (stereo not drawn) | -21
CCCCCCCCCCCCCCCCOP(=O)(O)OCC(N)C(=O)O (stereo not drawn) | 6
CC1=C(C(=O)NCc2ccccc2)C(c2ccccc2)C(C(=O)NCc2ccccc2)=C(C)N1 | -1
O=[N+]([O-])c1cc(S(=O)(=O)Nc2ccccc2)ccc1Nc1ccccc1 | 18
COc1cc2ccnc(-c3c4ccccc4c(N)c4c(OC)c(OC)ccc34)c2cc1OC | -1
CCOC(=O)C(Br)C(Br)c1ccccc1Cl (stereo not drawn) | 0
CCOC(=O)C1=C(C)NC(C)=C(C(=O)OCCNC(=O)c2ccc(N=[N+]=[N-])cc2)C1c1ccccc1C(F)(F)F (stereo not drawn) | 1
Cc1cc(C)c(NC(=S)NC(=O)c2ccccc2)cc1C | -41
CNCCCNc1c2ccccc2nc2cccc([N+](=O)[O-])c12 | 41
COc1c(O)c(C=O)c(Br)c(C=O)c1O | 3
Cc1c(C)c(C)c(CSC(=N)N)c(C)c1C | -74
O=C(CSC(=S)N1CCCCC1)Nc1nc2c(s1)CCCC2 | 7
CNC(=O)OCc1c(COC(=O)NC)c(-c2ccc(Cl)cc2)n2c1CCC2 | -55
CC(=O)OC1CC2C(C)(C)C(=O)C=C[C@]2(C)C2CCC3(C)C(=CCC3[C@H](CO)C[C@H](O)C(=O)C(C)(C)O)[C@]12C (stereo partly drawn) | -56
CCCCCCOC(=O)NCCOC(=O)Nc1ccccc1 | 0

Compound | growth inhibition [%]
C[C](C)(C)[Ge]([O][Ge]([c]1ccccc1)[c]1ccccc1)([O][Ge]([c]1ccccc1)[c]1ccccc1)[C](C)(C)C | 4
CCc1c(Cl)c(C)cc(O)c1Cl | -10
Cc1nc(Nc2ccccc2[N+](=O)[O-])sc1C(=O)CC(=O)C(=O)Nc1c(C(C)C)cccc1C(C)C | 2
O=[N+]([O-])c1cccc2nc3ccccc3c(NCCCn3ccnc3[N+](=O)[O-])c12 | 29
CCCCCCC(O)CNCc1ccnc2ccc(OC)cc12 (stereo not drawn) | 4
Cc1c2cccc(Sc3ccccc3)c2c2c3c(cccc13)[S+](c1ccccc1)C2 (stereo not drawn) | 7
C=C1CCC(O)C/C1=C/C=C1\CCCC2(C)C1CCC2C(C)CCCC(C)C (stereo not drawn) | -40
NC1=NNC2(C(N)=N1)c1ccccc1-c1ccccc12 | 11
COc1cc2cc3c4cc(OC)c(OC)cc4cc[n+]3c(C)c2cc1OC | -13
COC(=O)NC1C(C)OC(OC2C/C=C(/C)C3C=CC4C(OC5CC(OC6CC(O)C(OC7CC(O)C(OC)C(C)O7)C(C)O6)C(O)C(C)O5)C(C)CC(C)C4C3(C)/C(O)=C3\C(=O)OC4(CC(C)C(CO)=CC4/C=C\2C)C3=O)CC1(C)[N+](=O)[O-] (stereo not drawn) | 2
O=C1CSC(c2cccc(Cl)c2)N1c1ccc(-c2ccc(-n3c(-c4ccccc4)nc4ccccc4c3=O)cc2)cc1 (stereo not drawn) | 3
CCOC(=O)C(C(=O)OCC)=P(c1ccccc1)(c1ccccc1)c1ccccc1 | 0
COc1ccc(N=CN(C)C)c(C)c1 | -44
Cc1cc(S(=O)(=O)Nc2nnc3cnc4ccccc4n23)c(S)cc1Cl | -1
O=C(Oc1ccc2c(c1)CN(Cc1ccccc1)CO2)c1ccccc1 | -2
CN(C)[C@@H]1C(=O)C(C(N)=O)=C(O)[C@@]2(O)C(=O)C3=C(O)c4c(O)cccc4C[C@H]3C[C@@H]12 | -5
O=[N+]([O-])c1ccc2c(c1)/C(=N/N=C1c3ccccc3Cc3ccccc31)c1cc([N+](=O)[O-])cc([N+](=O)[O-])c1-2 | 16
Cc1nc2c(Br)cc(Br)cc2c(=O)n1-c1ccccc1NC1OCC(O)C(O)C1O (stereo not drawn) | 7
Cc1cc(N(CCOS(C)(=O)=O)CCOS(C)(=O)=O)ccc1C=Nc1ccc(-c2nc(Cc3ccccc3)sc2C)cc1 | -26
